To fix the notation:
B1: ENSMUSG00000022095.66|Fam160b2 (ssRNA)
RNA: GGGAGUUCUACAGUCCGACGAUCGCUUCGAUAUCCGCAUGCUAACAACUCCAGGGGCCAGGGAGAUGAACUGCUGUCUUUGAGGCUGGCUAAAAAAACAAUCCAGUCCAGAGAGAUGGGGAGGGGGGGAGCAAGAACCCUGUCUGUUACAUUAGGUAUCAUGGAAGCUGCUAAGACUCGGCAGGUUUCUCCGAGGCUUCACGAACAGUAGUGGAGGAGACAGAGGAGGAGGCUGAGGGGAAGCCCCCUCUUCCUGCUCUACCCUCCUGGAGGCUGUUGCAAAAUUCCCAACUGCCUCCUGGCACUCUUGCGGUCGCACUAGUGUGGAAUUCUCGGGUGUCAAGG
B2: ENSMUSG00000004113.466|Cacna1b (ssRNA)
RNA: GGGAGUUCUACAGUCCGACGAUCGCUUCGAUAUCCGCAUGCUAUGAAGGUUUGUCGCAAAAAUUUAUAUUUAACAGUGUUGAGAGAGAGAGAGAGAGAGCGAGAGAGAGAGAGAUCCAGUCAUGCAACACAAAUGGGAUCUACUUUUAAACAACAGUCCUUUGACUAGUUUGCUGCCUGAAUAAUAUUUACAAACUAAACUUUGGAUUCUGCUCUUGUUUCUACAAUGAUUUUUUGUAUAAAGCAAAGUCCUUGGAUUAAAUAAAAACAACCCAAAAAAAAAAUCAAAAUCAAAACCCAGGAUCUCUUGCGGUCGCACUAGUGUGGAAUUCUCGGGUGUCAAGG
B3: ENSMUSG00000031028.203|Tub|203:207;209:214 (ssRNA)
RNA: GGGAGUUCUACAGUCCGACGAUCGCUUCGAUAUCCGCAUGCUAUCCUUUCUCUUCCCAGUUCCAGAGAUGAAACCCCUCCGAGUUAAUGUAUAAGGUUGGAAACCUUUCAGUAGGGAAUCAGGCAGUUCCCUGUUGAAAGUUGUCUGAGUUUUUGCACACCAUUCUGAUCUGAUGUGGCCUGUGCCUGGCUCCUCUAUGAGGACUUCGAGCUGUGCACAGACCUUAGCAGGACCACUGCACACUUACACACACACACACAGGCAGCCCAAGGGUUCUGGGGCUGGGCUUGGACACGCCCUCCACUCUUGCGGUCGCACUAGUGUGGAAUUCUCGGGUGUCAAGG
B4: ENSMUSG00000061578.408|Ksr2 (ssRNA)
RNA: GGGAGUUCUACAGUCCGACGAUCGCUUCGAUAUCCGCAUGCUAAUCAGUCUCUUCCCGGAGGAAGCAUCCGGGGGAAAUGUAUUCCUUCGCCCUGCAAGGAGCCAAUGGGAAGAGAGGGGACCAUAUAGUUAGAGACAUUCCCUACCCCCCGACCACUGACCCGUCCAGACCCUCGCUUCUUACAAUGCCUCUUCUUCUGCCAGACCAGCCACCUGCCCCACUAACACCAAAUGGCUUCUGUCCCUGCUUCACGUUGCAAAUCCUUCAAGACAGAAGUUUCAGAGGGGAUAGUUCCUUCUAACCUCUUGCGGUCGCACUAGUGUGGAAUUCUCGGGUGUCAAGG
B5: ENSMUSG00000031028.686|Tub (ssRNA)
RNA: GGGAGUUCUACAGUCCGACGAUCGCUUCGAUAUCCGCAUGCUAUAUUUUUGUUCAAAAUUAUCUGGAGUUUUAGACAAACUUGCAAAACUGUGCUUUUAUUAAGUGACUUUUUGAAUAAACUUUUUGGUAUUCUGAAGCAAAUGUAUUUAUUUAUUGGUAUGUGCAAUGACAAACUUGGUAUUUUCCCAUAAUGACAUUAUGUAUGUUGUAGAAUUUAGUGUUUGUCUAAGUACAGACAUGUAUCAACACAUUAAACUUGAACUGUUUGACGGCUGUGUCCUUGGUUUUCAUAGAGAAGAGAACUCUUGCGGUCGCACUAGUGUGGAAUUCUCGGGUGUCAAGG
B6: ENSMUSG00000029636.181|Wasf3 (ssRNA)
RNA: GGGAGUUCUACAGUCCGACGAUCGCUUCGAUAUCCGCAUGCUACACAGCUCUCUUCUCUCCUGUUGUCGGCACAUUUUCAAUUUUAAAAAGUACCUCACAAGAUAAACUUGAUUCAGCCAGUUGCCCGGGCAGAGACCUGACUUCCCCUCUCCUGCCCUGAUCCUUUUUACCAAAUGGCGAUUCCAUAGUCCUGGCUGAGGCAGGGGCUCAAAGUCCAGUGUCUGCUUUGCAAUUCUGGAAGGACAGCUGCUUAUUUAAAUAAGUCUGUGAUAUCCGCAGGCUUGGGUUACAGGGAGGACCUUCUCUUGCGGUCGCACUAGUGUGGAAUUCUCGGGUGUCAAGG
B7: ENSMUSG00000029028.53|Lrrc47|5:9;12:16;18:22;45:49;64:68;70:74;86:90;93:97;118:122;134:139;141:145;147:151;163:168;170:174;191:195;197:201;208:212;214:218;235:2 … (ssRNA)
RNA: GGGAGUUCUACAGUCCGACGAUCGCUUCGAUAUCCGCAUGCUAUGUCACACAAGCAUACGCACACCUGUAGAUCUUUGUAGGUGUAGCAUACCUGUAGGUAUCUGGCACACGCAUACCUGUAGAUGUCACACAAGCACACGAUAUGCUGUAGGUAUCUGGCACACCUGUAGGUGUCACACACGCACACGCACACCUGUGGGUGUCACACACGCACACCUGUAGGUGUCUGUAGCACACGCAUACCUGCAGCACACGCACACCUGUAGAUCUCUAUAGCACACGCACACCUGUAGGGGUCUGUGCUCUUGCGGUCGCACUAGUGUGGAAUUCUCGGGUGUCAAGG
B8: ENSMUSG00000028439.169|Fam219a (ssRNA)
RNA: GGGAGUUCUACAGUCCGACGAUCGCUUCGAUAUCCGCAUGCUAAGUGGCUGUAUGAUAUGGUAUGGUAUGGUAUGGUAUGGUAUGGUAUGGUAUGCACAUGUGUGUGCAUGUGUGUGUGCCUGUGUGUGUGCGUGUGCGUGUGUGUAUGUGUGUGCGUGUGUGUGUGUGUGUGUUGUACCCGAGUGUGUGUUGAGCCUAUCUGUCCAGGGAACCAGAUUGGUGUCCGAGAUGAGGAAAUGGCUGUGGCCUGGGAAAUCAGUGAGAGGCCGCUUGGGAAUGAGAAUGCAGUGGACUGAAAGCACCUCUUGCGGUCGCACUAGUGUGGAAUUCUCGGGUGUCAAGG
B9: ENSMUSG00000028439.167|Fam219a (ssRNA)
RNA: GGGAGUUCUACAGUCCGACGAUCGCUUCGAUAUCCGCAUGCUAUACAGUGAGCCAAGUGGCUGUAUGAUAUGGUAUGGUAUGGUAUGGUAUGGUAUGGUAUGGUAUGCACAUGUGUGUGCAUGUGUGUGUGCCUGUGUGUGUGCGUGUGCGUGUGUGUAUGUGUGUGCGUGUGUGUGUGUGUGUGUUGUACCCGAGUGUGUGUUGAGCCUAUCUGUCCAGGGAACCAGAUUGGUGUCCGAGAUGAGGAAAUGGCUGUGGCCUGGGAAAUCAGUGAGAGGCCGCUUGGGAAUGAGAAUGCAGUGCUCUUGCGGUCGCACUAGUGUGGAAUUCUCGGGUGUCAAGG
B10: ENSMUSG00000028439.165|Fam219a (ssRNA)
RNA: GGGAGUUCUACAGUCCGACGAUCGCUUCGAUAUCCGCAUGCUAAGCUUAAGGAAAUACAGUGAGCCAAGUGGCUGUAUGAUAUGGUAUGGUAUGGUAUGGUAUGGUAUGGUAUGGUAUGCACAUGUGUGUGCAUGUGUGUGUGCCUGUGUGUGUGCGUGUGCGUGUGUGUAUGUGUGUGCGUGUGUGUGUGUGUGUGUUGUACCCGAGUGUGUGUUGAGCCUAUCUGUCCAGGGAACCAGAUUGGUGUCCGAGAUGAGGAAAUGGCUGUGGCCUGGGAAAUCAGUGAGAGGCCGCUUGGGAAUCUCUUGCGGUCGCACUAGUGUGGAAUUCUCGGGUGUCAAGG
B11: ENSMUSG00000028439.166|Fam219a (ssRNA)
RNA: GGGAGUUCUACAGUCCGACGAUCGCUUCGAUAUCCGCAUGCUAAGGAAAUACAGUGAGCCAAGUGGCUGUAUGAUAUGGUAUGGUAUGGUAUGGUAUGGUAUGGUAUGGUAUGCACAUGUGUGUGCAUGUGUGUGUGCCUGUGUGUGUGCGUGUGCGUGUGUGUAUGUGUGUGCGUGUGUGUGUGUGUGUGUUGUACCCGAGUGUGUGUUGAGCCUAUCUGUCCAGGGAACCAGAUUGGUGUCCGAGAUGAGGAAAUGGCUGUGGCCUGGGAAAUCAGUGAGAGGCCGCUUGGGAAUGAGAAUCUCUUGCGGUCGCACUAGUGUGGAAUUCUCGGGUGUCAAGG
B12: ENSMUSG00000028439.164|Fam219a (ssRNA)
RNA: GGGAGUUCUACAGUCCGACGAUCGCUUCGAUAUCCGCAUGCUAAGAGCAAGCUUAAGGAAAUACAGUGAGCCAAGUGGCUGUAUGAUAUGGUAUGGUAUGGUAUGGUAUGGUAUGGUAUGGUAUGCACAUGUGUGUGCAUGUGUGUGUGCCUGUGUGUGUGCGUGUGCGUGUGUGUAUGUGUGUGCGUGUGUGUGUGUGUGUGUUGUACCCGAGUGUGUGUUGAGCCUAUCUGUCCAGGGAACCAGAUUGGUGUCCGAGAUGAGGAAAUGGCUGUGGCCUGGGAAAUCAGUGAGAGGCCGCUUCUCUUGCGGUCGCACUAGUGUGGAAUUCUCGGGUGUCAAGG
B13: ENSMUSG00000028439.163|Fam219a (ssRNA)
RNA: GGGAGUUCUACAGUCCGACGAUCGCUUCGAUAUCCGCAUGCUAUCUUCAAGAGCAAGCUUAAGGAAAUACAGUGAGCCAAGUGGCUGUAUGAUAUGGUAUGGUAUGGUAUGGUAUGGUAUGGUAUGGUAUGCACAUGUGUGUGCAUGUGUGUGUGCCUGUGUGUGUGCGUGUGCGUGUGUGUAUGUGUGUGCGUGUGUGUGUGUGUGUGUUGUACCCGAGUGUGUGUUGAGCCUAUCUGUCCAGGGAACCAGAUUGGUGUCCGAGAUGAGGAAAUGGCUGUGGCCUGGGAAAUCAGUGAGAGGCUCUUGCGGUCGCACUAGUGUGGAAUUCUCGGGUGUCAAGG
B14: ENSMUSG00000028439.168|Fam219a (ssRNA)
RNA: GGGAGUUCUACAGUCCGACGAUCGCUUCGAUAUCCGCAUGCUAGAGCCAAGUGGCUGUAUGAUAUGGUAUGGUAUGGUAUGGUAUGGUAUGGUAUGGUAUGCACAUGUGUGUGCAUGUGUGUGUGCCUGUGUGUGUGCGUGUGCGUGUGUGUAUGUGUGUGCGUGUGUGUGUGUGUGUGUUGUACCCGAGUGUGUGUUGAGCCUAUCUGUCCAGGGAACCAGAUUGGUGUCCGAGAUGAGGAAAUGGCUGUGGCCUGGGAAAUCAGUGAGAGGCCGCUUGGGAAUGAGAAUGCAGUGGACUGACUCUUGCGGUCGCACUAGUGUGGAAUUCUCGGGUGUCAAGG

Whole data set: some 9,900 sequences, median “r (bound/input frequency ratio)” near 0.7, cut for the highest 2% near 6.5. For the sample, the highest values were picked, then their nearest neighbours and some sequences at random.

TDP-43, sequence (Q13148 whole entry): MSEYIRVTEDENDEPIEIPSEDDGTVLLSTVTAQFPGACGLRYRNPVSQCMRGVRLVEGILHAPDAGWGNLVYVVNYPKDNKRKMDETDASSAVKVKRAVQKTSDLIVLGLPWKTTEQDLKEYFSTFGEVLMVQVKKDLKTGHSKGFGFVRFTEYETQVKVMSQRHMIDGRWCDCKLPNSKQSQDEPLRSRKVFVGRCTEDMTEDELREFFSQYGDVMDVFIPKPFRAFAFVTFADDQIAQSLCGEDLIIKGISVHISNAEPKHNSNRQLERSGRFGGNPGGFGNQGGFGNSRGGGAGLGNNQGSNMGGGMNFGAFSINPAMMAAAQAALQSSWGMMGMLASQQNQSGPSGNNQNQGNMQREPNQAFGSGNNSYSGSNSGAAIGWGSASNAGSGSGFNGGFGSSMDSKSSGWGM

This experiment concerns the target TDP-43 (Homo sapiens, UniProt Q13148 1-414). Briefly: RNA Bind-n-Seq with designed 260-mer pool; 25 mM Tris-HCl, 150 mM KCl, 3 mM MgCl2, BSA (printed 500 mg/mL), 20 units/mL SUPERase IN; pH not stated; 500 nM RNA pool, 1 h, 4 C; TDP-43 5, 50, 500 nM; high values mean tight binding. Particulars: protein: recombinant; tags: SBP (GST cleaved off with PreScission; pGEX-GST-SBP). The gist of the method:
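In 25 mM Tris-HCl, 150 mM KCl, 3 mM MgCl2, BSA and SUPERase IN, 500 nM of an in vitro-transcribed 260-nt 3′ UTR oligo pool was incubated for 1 h at 4 °C with SBP-tagged TDP-43 (5, 50 or 500 nM) captured on streptavidin beads. RNA remaining after washes was biotin-eluted, reverse transcribed, PCR-amplified and sequenced. Binding, R, is the bound-sample abundance of each oligo, normalized to mapped reads, divided by its abundance in input. Each duplicate used a separate, independent protein batch.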
With B1, the binding signal is 0.965 R (bound/input frequency ratio).

As for B2, the binding signal is 0.589 R (bound/input frequency ratio).

Regarding B3, the binding signal was 1.57 R (bound/input frequency ratio).

Regarding B4, the binding signal is 1.09 R (bound/input frequency ratio).

For the molecule B5, the binding signal was 0.181 R (bound/input frequency ratio).

In the case of B6, the binding signal is 0.344 R (bound/input frequency ratio).

In the case of B7, the binding signal was 0.453 R (bound/input frequency ratio).

Turning to B8, the binding signal is 6.41 R (bound/input frequency ratio).

Regarding B9, the binding signal is 6.28 R (bound/input frequency ratio).

Turning to B10, the binding signal is 6.33 R (bound/input frequency ratio).

Regarding B11, the binding signal is 6.86 R (bound/input frequency ratio).

As for B12, the binding signal is 8.42 R (bound/input frequency ratio).

As for B13, the binding signal is 5.79 R (bound/input frequency ratio).

Take B14: the binding signal was 7.15 R (bound/input frequency ratio).

The values are drawn from publication PMC12864922, “TDP-43 directly inhibits mRNA accumulation in neurites through modulation of mRNA stability”.
